USP2a block = inhibitors of human ubiquitin-specific protease USP2a; O75604; USP2 core, Ub-CHOP2 coupled fluorogenic reporter, 485/531; Potency, µM (series often up to 38.3 µM), inactives show at the highest dose activity change, negative = inhibition, hits mostly inhibitors; 0.01% of 330,000 active;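 also: potency is read from the fitted curve at half-maximal effect; plate controls were DMSO wells for no effect and full inhibition by NEM control for full effect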
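Deubiquitinase activity read as fluorescence (485/531 nm) after Ub-CHOP2 cleavage activates the enterokinase reporter on its substrate; USP2 core 10nM, Ub-CHOP2 and substrate 25nM each, 30min compound preincubation then 60min RT; data normalized to NEM, curves fitted.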
VDR inh = inhibitors of human vitamin D receptor | P11473 | VDR-SRC2-3 peptide fluorescence polarization, 2 h | Potency, µM, without a hit: max response, negative = inhibition, actives largely listed as inhibitors | 0.93% of 400,000 active; also: potency is read from the fitted curve at half-maximal effect
Target sequence (P11473 whole entry, looked up): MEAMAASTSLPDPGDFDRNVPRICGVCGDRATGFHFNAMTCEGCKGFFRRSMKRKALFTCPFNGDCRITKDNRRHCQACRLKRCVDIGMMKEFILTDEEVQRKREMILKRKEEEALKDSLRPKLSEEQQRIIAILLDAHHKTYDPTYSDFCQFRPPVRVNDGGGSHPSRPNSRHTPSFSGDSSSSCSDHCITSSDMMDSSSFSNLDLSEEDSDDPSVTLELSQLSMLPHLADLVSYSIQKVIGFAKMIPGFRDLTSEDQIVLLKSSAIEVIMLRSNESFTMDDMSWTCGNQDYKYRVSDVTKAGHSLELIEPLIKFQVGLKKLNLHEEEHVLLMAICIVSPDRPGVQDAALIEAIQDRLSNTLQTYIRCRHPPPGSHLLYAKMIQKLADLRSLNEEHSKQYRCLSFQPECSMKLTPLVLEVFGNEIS
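FP read-out; VDR + SRC2-3 coactivator peptide; 23 nl compound by pintool; 2 h RT incubation; reagents held at 4 deg C, protected from light.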
GALK inh = blocks human galactokinase activity | 0.007% of 270,000 active | Potency, µM (doses to about 57.5 µM), inactives show at the top dose activity change, negative = inhibition, actives largely listed as inhibitors | Purified GALK, Kinase-Glo residual ATP luminescence; also: potency is read from the fitted curve at half-maximal effect
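GALK at 5 nM final was combined with compound, 35 uM ATP and 100 uM galactose in HEPES pH8.0 with MgCl2 and DTT. The reaction ran one hour at room temperature before luminescent ATP detection.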
USP1-UAF1 inh = USP1/UAF1 (human) deubiquitinase inhibition; O94782; recombinant USP1/UAF1, Ub-Rhodamine cleavage fluorescence; Potency, µM (series often up to 57.1 µM), for inactives: at the top dose activity change, negative = inhibition, hits mostly inhibitors; 0.23% of 390,000 active; also: potency is read from the fitted curve at half-maximal effect; nearly all actives have a fitted effect of over 60% in size
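Step one: compound is pinned into 1nM USP1/UAF1 in HEPES pH 7.8 buffer with TCEP. Step two: 15 min room-temperature incubation. Step three: Ub-Rho (150nM final) starts cleavage, tracked by fluorescence over six one-minute reads.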
Coupling enz = inhibits coupling enzyme system, counter-screen for aldolase hits | 0.67% of 290,000 active | coupling enzyme system counterscreen, AmpLite Red fluorescence | AID 2472 | activity change, negative = inhibition, % at 58.2 µM, hits read low; in the data active = activity change below about -30%
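First, compound is pin-transferred into glyceraldehyde-3-phosphate coupling-enzyme reagent at 57.5 uM final and held 10 min at RT. Next, substrate, coupling system and AmpLite Red are added. After 20 min RT, fluorescence (525/598 nm) is read.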
PLK1 PBD block = blocks phosphopeptide binding to human PLK1 polo-box domain | P53350 | Plk1 PBD binding of FITC phosphopeptide, fluorescence polarization | Potency, µM, without a hit: max response, negative = inhibition, hits mostly inhibitors | 2.8% of 360,000 active; also: potency is read from the fitted curve at half-maximal effect; series mostly up to about 57 µM; nearly all actives have a fitted effect of over 65% in size
* marks the source's active call; other numbers are inactive results; u = inconclusive; x = no result given; ! = not active in a repeat. Rows were chosen to be rich in hits. Some 3.2% of all compounds tested hit in one or more screens of this group. Unless noted, calls follow the shape of the dose curve; as a rule, active = well fitted curve in the direction sought with a large enough effect; inconclusive = small, poorly fitted or top-dose-only effect, or another doubt; inactive = no such curve, though single readings can be large; an effect the other way counts as inactive or inconclusive. Unless noted, % is scaled to controls: 0 for no effect and ±100 for the full control effect.

SMILES	USP2a block	VDR inh	GALK inh	USP1-UAF1 inh	Coupling enz	PLK1 PBD block
CN(Cc1ccco1)c1nc(-c2ccccc2C(F)(F)F)nc2ccccc12	x	35.5µM*	x	x	-1.0	x
CCCOc1ccc(N/C=C/C(=O)c2ccc(OC)c(OC)c2)cc1	-2.7%	u	1.3%	-22.4%	-1.3	21.2µM*
O=C(CCN1C(=O)/C(=C/c2ccc(Cl)cc2)SC1=S)Nc1ccc(C(=O)O)cc1	0.2%	-0.3%	-0.1%	3.0%	4.4	29.9µM*
CCOc1ccc(Br)cc1CN(CC)CC	1.0%	0.3%	0.5%	-23.5%	2.3	1.1%
Cc1ccc(C2CC(c3cccs3)=NN2C(=O)CCl)cc1 (stereo unspecified)	-0.4%	u	3.2%	-6.5%	2.2	u
COc1ccc(OC)c(CCNC(=O)c2cnn(-c3ccc(C)cc3C)c2C2CCN(C(=O)OC(C)(C)C)CC2)c1	x	4.6%	x	-31.6%	x	x
S=C(NNC(=S)Nc1ccc(Cl)cc1)NNc1ccccc1	x	x	x	-24.9%	x	7.52µM*
O=C(CSc1ccc(Cl)cc1)N1CCCC1	3.8%	u	0.1%	-21.2%	-1.6	23.8µM*
CCOC(=O)C1CCCN(C(=O)CSc2ccc(Br)cc2)C1 (stereo unspecified)	-0.6%	u	12.8%	-1.1%	0.0	23.8µM*
CCNC(=O)Nc1ccc(-n2nc(C)c(C(=O)OCC)c2C)nc1	2.7%	-23.0%	-1.2%	-14.6%	5.4	15µM*
S=C(c1ccc(Br)cc1)N1CCCC1	1.4%	2.7%	0.4%	-19.3%	0.3	u
N#Cc1ccccc1CN1C(=O)S/C(=C/c2cccn2-c2ccc(C(=O)O)cc2)C1=O	-0.3%	-13.2%	-8.3%	-22.4%	5.4	-20.5%
CCc1ccc2oc(-c3ccc(OC)cc3)cc(=Nc3cccc(C(=O)O)c3)c2c1	4.0%	79.4µM*	6.2%	-24.1%	2.1	26.7µM*
O=C(NCc1cccc(C(F)(F)F)c1)c1cccc2c1C(=O)c1ccc(N3CCC(Cc4ccccc4)CC3)cc1S2(=O)=O	u	-6.9%	x	25.1µM*	x	-29.4%
COc1cccc(OCc2cc(C3Nc4ccccc4C(=O)N3Cc3ccco3)ccc2OC)c1 (stereo unspecified)	-7.8%	-13.2%	0.2%	-22.8%	-3.1	-4.9%
CCn1cc(S(=O)(=O)NCc2ccc(OC)cc2)cn1	1.3%	7.4%	4.8%	-8.3%	x	-9.9%
O=C(O)c1ccc(C(=O)c2ccc3c(c2)C(=O)N(CCO)C3=O)cc1	0.0%	7.0%	-0.3%	-4.9%	2.5	-8.8%
O=C(O)Cc1sc(N/N=C\c2ccccc2)nc1-c1ccccc1	-6.3%	8.9%	-4.4%	-21.3%	0.1	11.9µM*
COc1cc(C)ccc1OCc1cc(C(=O)N2CCCCCC2)no1	-4.0%	u	x	-15.5%	-1.0	26.7µM*
CCCn1c(=O)c2ccccc2n2c(=S)[nH]nc12	-0.8%	1.9%	x	-6.1%	0.0	-12.3%
C/C(=N\NC(=O)c1ccncc1)c1ccc(N2CCOCC2)cc1	0.0%	-8.0%	x	5.5%	x	-23.6%
Cn1c(O)c(C=NCCCCCC(=O)O)c(=O)n(C)c1=O	x	13.5%	x	-10.6%	x	0.1%
O=S(=O)(Nc1cccc(S(=O)(=O)N2CCCCCC2)c1)c1ccccc1	-7.1%	12.7%	5.6%	-20.2%	0.5	0.3%
Cc1ccc(Nc2cc(C)nc3nc(C)nn23)cc1	0.8%	-8.4%	x	-6.1%	0.6	-17.1%
COc1ccc(CCNC(=O)c2nc3ncccn3n2)cc1OC	-1.7%	-3.1%	0.2%	-7.0%	3.7	23.8µM*
SMILES	USP2a block	VDR inh	GALK inh	USP1-UAF1 inh	Coupling enz	PLK1 PBD block
NC(N)=Nc1cc2ccccc2c2ccccc12	-0.3%	x	0.5%	x	-33.8*	x
Nc1cccc(-n2nnnc2CN2CCOCC2)c1	0.7%	44.7µM*	0.8%	-14.9%	-30.9*	10.6µM*
Cc1sc(NC(=O)CSc2nc(O)cc(=O)[nH]2)nc1-c1ccccc1	2.0%	-1.8%	-6.4%	-10.8%	10.7	-17.1%
N[C@@H](CSS(=O)(=O)O)C(=O)O	x	10µM*!	x	x	-76.5*	x
Oc1ccc2ccccc2c1/C=N/c1nccs1	0.1%	-3.2%	0.0%	-20.0%	x	18.9µM*
Cc1ccc(C)c(NS(=O)(=O)c2ccc(OCC(=O)NCC3CCCO3)cc2)c1 (stereo unspecified)	-0.3%	4.0%	8.3%	-6.5%	0.2	-19.5%
COc1ccccc1N1C(=O)CC(Sc2n[nH]c(-c3cccc(C)c3)n2)C1=O (stereo unspecified)	-5.7%	-11.8%	-0.4%	-16.7%	1.2	13.4µM*
O=C(Nc1nnc(-c2ccncc2)o1)c1ccccc1	-0.8%	u	-0.1%	-14.1%	1.1	7.52µM*
O=C(Nc1ccccc1C(=O)NC(Cc1ccccc1)C(=O)NC1CCCCCC1)c1ccccc1 (stereo unspecified)	1.8%	-9.3%	-2.3%	-17.0%	-0.4	26.7µM*
CC(C)CCNC(=O)c1ccc(NC(=O)C2=CSCCO2)cc1	-0.4%	-0.4%	-3.0%	-11.1%	x	-3.8%
Cc1ccc2nc(-c3cccc(S(=O)(=O)N4CC(C)OC(C)C4)c3)cn2c1 (stereo unspecified)	-0.6%	-29.0%	-2.1%	u	-4.1	18.9µM*
CCC1(C)Cc2c(sc3nn[nH]c(=O)c23)CO1 (stereo unspecified)	5.8%	-18.1%	0.7%	-11.1%	-0.2	21.2µM*
c1cncc(-c2nnc(-c3cccnc3)nn2)c1	2.8%	-50.0%	4.0%	-19.9%	-40.5*	6.7µM*
O=[N+]([O-])c1cccc(-c2nc3ccc([N+](=O)[O-])cc3[nH]2)c1	0.4%	31.6µM*	1.7%	-16.2%	-8.8	9.47µM*
CC(C)(C)NC(=S)Nc1ccc(Br)cc1	-0.5%	22.3%	3.8%	-16.3%	6.8	-0.3%
COc1ccc2c(c1)C(C)=CC(C)(C)N2C(=O)CN1C(=O)CCC1=O	2.3%	2.8%	-1.3%	-14.0%	1.3	-1.5%
Cc1ccc(CNC(=O)c2cn(C)c(=O)c3c2c2ccccc2n3C)o1	3.6%	-8.8%	-3.3%	-11.5%	-4.5	-11.3%
O=C(c1ccco1)N1CCC2(CCCN(C(c3ccccc3)c3ccccc3)C2)CC1	x	35.5µM*	x	x	-1.6	x
COc1cc(Cl)ccc1OCc1cc(C(=O)N2CCCCCCC2)no1	2.3%	14.7%	-8.7%	-8.7%	x	-14.5%
COc1ccc(N2CCN(C(=O)CCc3nnc4ccc(N5CCC(C)CC5)nn34)CC2)cc1	0.5%	-0.7%	-2.5%	-19.9%	x	0.4%
Cn1cnnc1SCC(=O)Nc1ccc(Cl)cc1	1.9%	-23.5%	0.0%	-22.5%	-0.5	-1.2%

Screens from PubChem BioAssay.
